Records with an inconclusive call do not appear. Active and inactive are the calls of the source. Calls follow the shape of the dose curve; as a rule, active = well fitted curve in the direction sought with a large enough effect; inconclusive = small, poorly fitted or top-dose-only effect, or another doubt; inactive = no such curve, though single readings can be large; an effect the other way counts as inactive or inconclusive.
Key:
[1] = molecular target: ATP-dependent 6-phosphofructokinase (Trypanosoma brucei brucei) (UniProt O15648); experiment: qHTS Assay to Find Inhibitors of T. brucei phosphofructokinase: hit validation (AID 492961);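 also: luminescence reports ADP formed as PFK phosphorylates fructose-6-phosphate with ATP; % is scaled to controls: 0 for no effect and ±100 for the full control effect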
How it was run: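 Percent activity derived from corrected luminescence, normalized between 0x and 1x enzyme controls, then fitted to concentration-response curves. Conditions: 1.25 nM PFK, 0.1 mM ATP, 0.5 mM F6P, 45 min RT.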

[2] = molecular target: Ubiquitin carboxyl-terminal hydrolase 1 (Homo sapiens) (UniProt O94782); experiment: Inhibitors of USP1/UAF1: Pilot qHTS (AID 504865); also: potency is read from the fitted curve at half-maximal effect; nearly all actives have a fitted effect of over 35% in size
How it was run: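 Enzyme-free wells gave the negative control, while test wells held 1nM USP1/UAF1 preincubated with compound for 15 min at room temperature. Ub-Rho at 150nM final started the reaction, and fluorescence at 480/540 nm was recorded kinetically.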

[3] = molecular target: Luciferin 4-monooxygenase (Photinus pyralis) (UniProt P08659); experiment: Biochemical firefly luciferase enzyme assay for NPC (AID 624030); also: potency is read from the fitted curve at half-maximal effect; nearly all actives have a fitted effect of over 70% in size
How it was run: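 Counter-screen for direct inhibition of the luciferase enzyme by approved-drug library compounds, run at 10 nM enzyme in 50 mM Tris acetate (final). Luminescence was read within 5 min of enzyme-buffer addition and normalized to PTC124 versus DMSO (0%).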

[4] = S16 Schwann cell viability assay (CellTiter-Glo assay) (AID 624031);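 also: cellular ATP luminescence as a viability measure; plate controls were DMSO-treated cells for no effect and cell-free wells for full effect; nearly all actives have a fitted effect of over 70% in size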
How it was run: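 Native S16 Schwann cells (rat), serum-containing medium, overnight attachment then 24 h drug exposure at 37 °C/5% CO2. CellTiter-Glo ATP signal; normalized to cell-free and vehicle wells.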

[5] = S16 Schwann cell PMP22 intronic element firefly luciferase assay (AID 624032);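 also: plate controls were DMSO for no effect and PTC124 positive control mean for full effect; nearly all actives have a fitted effect of over 30% in size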
How it was run: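 Rat S16 Schwann cells stably carrying a PMP22 intronic element-driven Fluc reporter were seeded overnight, then exposed to compounds for 24 h at 37 °C. Luminescence was normalized to PTC124 (positive control) and DMSO (0% activity).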

Furin (Homo sapiens) = Furin (Homo sapiens) (UniProt P09958); experiment: Furin counterscreen qHTS for Zika virus inhibitors (AID 1347149); also: potency is read from the fitted curve at half-maximal effect; nearly all actives have a fitted effect of over 70% in size
How it was run: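 Counterscreen measures cleavage of 2 microM BOC-RVRR-AMC, below its ~15 microM Km, by 5 nM full-length human furin at pH 7.0 after a 15-min compound preincubation. Inhibition derives from the 15-min fluorescence increase at 37C.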

[6] = Confirmatory screen GU Rhodamine qHTS for Zika virus inhibitors qHTS (AID 1347157); also: potency is read from the fitted curve at half-maximal effect; nearly all actives have a fitted effect of over 70% in size
How it was run: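 Unlinked NS2B/NS3, 25 nM; Rhod110 peptide, 1.5 microM; compounds, up to 114 microM. Reaction run 15 min at RT in 10 mM Tris-HCl pH 8.0, 0.01% Tween 20; kinetic fluorescence change fitted with a 4-parameter Hill model.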

[7] = Confirmatory screen NINDS Rhodamine qHTS for Zika virus inhibitors (AID 1347161); also: potency is read from the fitted curve at half-maximal effect; nearly all actives have a fitted effect of over 60% in size
How it was run: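 Single-chain NS2B-NS3 protease, 25 nM, pH 8.0; compounds preincubated 15 min. Activity: Rhodamine110 release from 1.5 microM substrate over 15 min, room temperature, data fitted to 4-parameter Hill.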

[8] = Tertiary RLuc qRT-PCR qHTS assay for Zika virus inhibitors (AID 1347169); also: top concentration of the series differs between compounds; % is scaled to controls: 0 for no effect and ±100 for the full control effect; nearly all actives have a fitted effect of over 55% in size
How it was run: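 Inhibition of ZIKV-RLuc replication in Vero cells, read as Renilla luminescence 1-1.5 hrs after live-cell substrate addition, following 48-72 hrs infection at MOI 1-2 in presence of compound.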

[9] = qHTS profiling for inhibitors of Plasmodium falciparum proliferation (AID 504749);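 also: 0% = DMSO vehicle and full inhibition = artemisinin control; nearly all actives have a fitted effect of over 60% in size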; conditions: P. falciparum in erythrocytes, SYBR Green DNA, 72 h, at 28.7 µM (top of the series)
How it was run: (§1)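 Quantitative HTS: compounds pinned into medium, infected erythrocytes added (0.3% parasitemia, 2.5% hematocrit), 72 h culture at 37 C under 5% CO2. Saponin/Triton lysis with SYBR Green I, overnight RT, then fluorescence read.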

3D7 = experiment: as above; conditions: P. falciparum in erythrocytes, SYBR Green DNA, 72 h; series mostly up to 28.7 µM
How it was run: as §1

AA1029 = experiment: as above; conditions: P. falciparum in erythrocytes, SYBR Green DNA, 72 h; series mostly up to 28.7 µM
How it was run: as §1

AS120 = experiment: as above; conditions: P. falciparum in erythrocytes, SYBR Green DNA, 72 h; series mostly up to 28.7 µM
How it was run: as §1

ATS189 = experiment: as above; conditions: P. falciparum in erythrocytes, SYBR Green DNA, 72 h; series mostly up to 28.7 µM
How it was run: as §1

ATS95 = experiment: as above; conditions: P. falciparum in erythrocytes, SYBR Green DNA, 72 h; series mostly up to 28.7 µM
How it was run: as §1

C2A = experiment: as above; conditions: P. falciparum in erythrocytes, SYBR Green DNA, 72 h; series mostly up to 28.7 µM
How it was run: as §1

CP185 = experiment: as above; conditions: P. falciparum in erythrocytes, SYBR Green DNA, 72 h; series mostly up to 28.7 µM
How it was run: as §1

CP191 = experiment: as above; conditions: P. falciparum in erythrocytes, SYBR Green DNA, 72 h; series mostly up to 28.7 µM
How it was run: as §1

CP192 = experiment: as above; conditions: P. falciparum in erythrocytes, SYBR Green DNA, 72 h; series mostly up to 28.7 µM
How it was run: as §1

CP194 = experiment: as above; conditions: P. falciparum in erythrocytes, SYBR Green DNA, 72 h; series mostly up to 28.7 µM
How it was run: as §1

CP201 = experiment: as above; conditions: P. falciparum in erythrocytes, SYBR Green DNA, 72 h; series mostly up to 28.7 µM
How it was run: as §1

CP211 = experiment: as above; conditions: P. falciparum in erythrocytes, SYBR Green DNA, 72 h; series mostly up to 28.7 µM
How it was run: as §1

CP217 = experiment: as above; conditions: P. falciparum in erythrocytes, SYBR Green DNA, 72 h; series mostly up to 28.7 µM
How it was run: as §1

CP237 = experiment: as above; conditions: P. falciparum in erythrocytes, SYBR Green DNA, 72 h; series mostly up to 28.7 µM
How it was run: as §1

CP238 = experiment: as above; conditions: P. falciparum in erythrocytes, SYBR Green DNA, 72 h; series mostly up to 28.7 µM
How it was run: as §1

CP250 = experiment: as above; conditions: P. falciparum in erythrocytes, SYBR Green DNA, 72 h; series mostly up to 28.7 µM
How it was run: as §1

CP252 = experiment: as above; conditions: P. falciparum in erythrocytes, SYBR Green DNA, 72 h; series mostly up to 28.7 µM
How it was run: as §1

CP256 = experiment: as above; conditions: P. falciparum in erythrocytes, SYBR Green DNA, 72 h; series mostly up to 28.7 µM
How it was run: as §1

CP260 = experiment: as above; conditions: P. falciparum in erythrocytes, SYBR Green DNA, 72 h; series mostly up to 28.7 µM
How it was run: as §1

CP262 = experiment: as above; conditions: P. falciparum in erythrocytes, SYBR Green DNA, 72 h; series mostly up to 28.7 µM
How it was run: as §1

Ubiquitin carboxyl-terminal hydrolase 1 (Homo sapiens), sequence (O94782 whole entry, looked up): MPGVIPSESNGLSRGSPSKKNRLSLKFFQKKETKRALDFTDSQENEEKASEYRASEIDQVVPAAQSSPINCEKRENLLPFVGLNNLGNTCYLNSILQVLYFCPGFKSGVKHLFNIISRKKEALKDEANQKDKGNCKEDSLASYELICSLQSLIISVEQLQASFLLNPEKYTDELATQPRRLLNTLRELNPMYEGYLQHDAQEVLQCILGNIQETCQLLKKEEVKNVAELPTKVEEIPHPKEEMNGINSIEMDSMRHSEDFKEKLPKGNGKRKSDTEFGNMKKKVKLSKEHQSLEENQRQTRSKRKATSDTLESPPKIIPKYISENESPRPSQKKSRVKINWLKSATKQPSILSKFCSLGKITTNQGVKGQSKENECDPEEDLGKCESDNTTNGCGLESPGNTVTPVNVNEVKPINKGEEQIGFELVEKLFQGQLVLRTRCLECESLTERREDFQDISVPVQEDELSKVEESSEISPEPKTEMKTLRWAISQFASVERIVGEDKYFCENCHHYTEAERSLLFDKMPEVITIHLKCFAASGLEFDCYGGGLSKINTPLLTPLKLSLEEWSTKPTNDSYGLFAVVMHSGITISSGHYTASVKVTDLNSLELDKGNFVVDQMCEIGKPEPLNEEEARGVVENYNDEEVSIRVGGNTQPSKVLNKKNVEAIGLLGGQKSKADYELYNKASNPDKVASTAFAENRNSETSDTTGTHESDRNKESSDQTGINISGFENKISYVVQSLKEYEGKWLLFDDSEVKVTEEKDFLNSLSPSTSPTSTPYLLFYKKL
Furin (Homo sapiens), sequence (P09958 whole entry, looked up): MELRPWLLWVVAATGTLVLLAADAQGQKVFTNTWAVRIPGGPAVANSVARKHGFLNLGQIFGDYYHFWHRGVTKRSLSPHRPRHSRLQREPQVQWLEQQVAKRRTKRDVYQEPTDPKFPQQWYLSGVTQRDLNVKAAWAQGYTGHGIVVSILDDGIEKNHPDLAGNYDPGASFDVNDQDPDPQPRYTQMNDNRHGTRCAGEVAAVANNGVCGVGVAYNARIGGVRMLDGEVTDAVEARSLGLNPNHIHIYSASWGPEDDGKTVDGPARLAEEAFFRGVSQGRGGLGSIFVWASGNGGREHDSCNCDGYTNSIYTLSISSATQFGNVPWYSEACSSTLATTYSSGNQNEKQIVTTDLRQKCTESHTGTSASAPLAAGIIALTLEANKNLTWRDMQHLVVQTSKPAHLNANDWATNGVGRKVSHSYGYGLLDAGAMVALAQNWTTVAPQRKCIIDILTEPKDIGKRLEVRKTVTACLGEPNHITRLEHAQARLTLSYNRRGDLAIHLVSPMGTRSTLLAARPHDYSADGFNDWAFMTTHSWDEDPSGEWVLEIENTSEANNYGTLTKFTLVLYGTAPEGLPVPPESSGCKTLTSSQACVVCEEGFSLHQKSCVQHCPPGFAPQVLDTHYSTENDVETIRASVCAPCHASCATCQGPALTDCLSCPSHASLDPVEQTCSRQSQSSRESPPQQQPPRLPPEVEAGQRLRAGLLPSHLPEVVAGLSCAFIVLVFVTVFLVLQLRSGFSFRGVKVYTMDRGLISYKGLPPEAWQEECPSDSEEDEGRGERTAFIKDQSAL
ATP-dependent 6-phosphofructokinase (Trypanosoma brucei brucei), sequence (O15648 whole entry, looked up): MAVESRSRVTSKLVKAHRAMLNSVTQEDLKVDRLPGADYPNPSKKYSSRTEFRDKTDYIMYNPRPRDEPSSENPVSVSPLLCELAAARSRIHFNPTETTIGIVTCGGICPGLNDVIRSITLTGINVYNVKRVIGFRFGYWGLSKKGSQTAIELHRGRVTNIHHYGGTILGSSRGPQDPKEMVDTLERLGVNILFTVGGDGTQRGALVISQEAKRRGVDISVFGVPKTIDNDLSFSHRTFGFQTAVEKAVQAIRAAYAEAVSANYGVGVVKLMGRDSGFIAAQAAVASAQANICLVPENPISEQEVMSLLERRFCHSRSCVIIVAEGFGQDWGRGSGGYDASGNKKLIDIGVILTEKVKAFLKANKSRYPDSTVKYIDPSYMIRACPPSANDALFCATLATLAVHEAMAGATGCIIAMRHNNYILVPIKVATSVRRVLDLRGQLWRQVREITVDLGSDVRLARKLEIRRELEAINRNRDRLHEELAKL
Luciferin 4-monooxygenase (Photinus pyralis), sequence (P08659 whole entry, looked up): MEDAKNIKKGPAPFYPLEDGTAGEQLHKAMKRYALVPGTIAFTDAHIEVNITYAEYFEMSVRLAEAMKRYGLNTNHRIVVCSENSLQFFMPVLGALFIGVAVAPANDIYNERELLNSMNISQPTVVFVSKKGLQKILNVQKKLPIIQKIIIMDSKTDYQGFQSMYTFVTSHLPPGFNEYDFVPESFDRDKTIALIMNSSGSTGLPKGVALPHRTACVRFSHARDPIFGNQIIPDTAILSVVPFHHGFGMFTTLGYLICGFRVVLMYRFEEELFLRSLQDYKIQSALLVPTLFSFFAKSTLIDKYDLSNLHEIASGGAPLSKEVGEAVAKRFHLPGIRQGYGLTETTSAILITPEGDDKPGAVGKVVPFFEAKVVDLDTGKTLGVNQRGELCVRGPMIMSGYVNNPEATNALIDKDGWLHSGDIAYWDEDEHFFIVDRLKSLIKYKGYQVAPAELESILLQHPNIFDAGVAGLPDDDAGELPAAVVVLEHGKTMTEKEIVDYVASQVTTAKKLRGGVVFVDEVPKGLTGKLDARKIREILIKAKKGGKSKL

CC(C)(O)c1ccccc1CC[C@H](SCC1(CC(=O)O)CC1)c1cccc(/C=C/c2ccc3ccc(Cl)cc3n2)c1
active: Potency [2] 39.8 µM | Potency [3] 11.4 µM | Potency (Furin (Homo sapiens)) 52.7 µM | Potency [6] 11.2 µM | Potency [7] 22.4 µM
inactive: outcome [1] | outcome [4] | Potency [5] | Potency [8] | activity, negative = inhibition ([9]; parasite line A) -2.01% | activity, negative = inhibition ([9]; parasite line B) -18.3% | Potency (3D7) | Potency (AA1029) | Potency (AS120) | Potency (ATS189) | Potency (ATS95) | Potency (C2A) | Potency (CP185) | Potency (CP191) | Potency (CP192) | Potency (CP194) | Potency (CP201) | Potency (CP211) | Potency (CP217) | Potency (CP237) | Potency (CP238) | Potency (CP250) | Potency (CP252) | Potency (CP256) | Potency (CP260) | Potency (CP262)

Source: PubChem BioAssay (NCATS)
